ADAM17 inh: ADAM17 inhibition, QFRET primary screen. P78536. recombinant ADAM17, EDANS/DABCYL FRET peptide cleavage. inhibition, % at 6.95 µM. 370,000 tested, 0.83% active. AID 720648;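 active = inhibition above the mean of compounds lying between control limits plus 3 SD, set per campaign, cut at about 8.5% in these data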
Target sequence (P78536 215-824 limits assumed): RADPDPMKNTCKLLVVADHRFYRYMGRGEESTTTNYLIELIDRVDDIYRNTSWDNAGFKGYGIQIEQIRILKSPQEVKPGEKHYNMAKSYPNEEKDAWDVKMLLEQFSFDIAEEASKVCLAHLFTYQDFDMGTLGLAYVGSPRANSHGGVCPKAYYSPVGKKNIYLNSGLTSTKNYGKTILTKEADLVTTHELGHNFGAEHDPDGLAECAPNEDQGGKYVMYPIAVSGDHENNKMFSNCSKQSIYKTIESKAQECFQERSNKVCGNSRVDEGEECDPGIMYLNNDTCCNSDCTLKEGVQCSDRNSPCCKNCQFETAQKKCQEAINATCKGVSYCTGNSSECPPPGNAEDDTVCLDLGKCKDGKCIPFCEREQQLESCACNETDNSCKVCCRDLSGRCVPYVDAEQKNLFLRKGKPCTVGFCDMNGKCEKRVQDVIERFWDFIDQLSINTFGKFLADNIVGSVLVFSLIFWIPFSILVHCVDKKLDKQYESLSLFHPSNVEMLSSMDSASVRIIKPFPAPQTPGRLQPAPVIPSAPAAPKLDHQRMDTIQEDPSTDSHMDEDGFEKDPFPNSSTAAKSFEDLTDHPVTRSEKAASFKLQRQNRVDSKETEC
ADAM10 inh: inhibits human ADAM10; 370,000 tested, 0.62% active; inhibition, % at 7 µM; recombinant ADAM10, EDANS/DABCYL FRET peptide cleavage, 3 h; O14672;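 active = inhibition above a per-campaign cutoff equal to the mean of compounds falling between control-based bounds plus 3 SD, cut at about 20% in these data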
A3G deaminase: APOBEC3G (human) deaminase inhibition; 330,000 tested, 0.28% active; recombinant A3G, ssDNA deamination FAM/TAMRA fluorescence; Q9HC16; inhibition, % at 20 µM;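 active = inhibition of at least 40% at 20 µM, with no more than 30% in the related APOBEC3A deaminase screen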
CendR NRP1 mod: alters CendR peptide binding to human NRP-1. O14786. FAM-RPARPAR peptide binding to NRP-1, fluorescence polarization. inhibition, % at 25 µM. 360,000 tested, 0.85% active;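 active = inhibition or corrected inhibition above about 18%, plus a signal ratio from 0.5 to 1.5, limit read from the data, passing the limit was not always enough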
A3A deaminase: inhibitors of human APOBEC3A DNA deaminase; recombinant A3A, FAM/TAMRA ssDNA deamination fluorescence; inhibition, % at 20 µM; 330,000 tested, 0.41% active;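 active = at least 40% inhibition at 20 µM here, with at most 30% in a related deaminase screen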
ADAM10 ctr: ADAM10 inhibition, counter-screen for ADAM17 exosite hits | shares compounds with ADAM17 inh | recombinant ADAM10, EDANS/DABCYL FRET peptide cleavage, 3 h | inhibition, % at 6.95 µM | 2,900 tested, 47% active | AID 743256;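 active = mean inhibition over the triplicate runs exceeds the activity threshold set in the earlier primary screen, cut at about 20% in these data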
ADAM17 confirm: human ADAM17 inhibition, confirmation | shares compounds with ADAM17 inh | recombinant ADAM17, EDANS/DABCYL QFRET peptide cleavage | inhibition, % at 6.95 µM | 2,900 tested, 65% active;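 active = mean inhibition across replicates above the hit cutoff set in the primary screen, cut at about 8.5% in these data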
Of the large screens only hits and unclear results are named; the others gave an inactive call (follow-up assays come after a bar, where shown). This is a sample that favours compounds with a hit; in the whole collection about 2.4% have one here.

CCOC(=O)C1=C(C)N(CCCCCC(=O)O)C(=O)NC1c1ccccc1OC(=O)c1cccs1 (centres undefined)	ADAM17 inh 10.1 (no result: CendR NRP1 mod) | ADAM10 ctr inactive | ADAM17 confirm inactive
COC(=O)[C@]12C[C@H](CC(=O)NCc3cccc(C(F)(F)F)c3)C(=O)N(Cc3ccc4c(c3)OCO4)C1=C[C@H](C(C)(C)C)O[C@@H]2C	ADAM17 inh 12.8 (no result: A3G deaminase, CendR NRP1 mod, A3A deaminase) | ADAM10 ctr 54.3 | ADAM17 confirm 19.1
O=C(Nc1nc2ncccn2c1-c1ccc(F)c(F)c1)c1ccc(F)cc1	none (no result: A3G deaminase, CendR NRP1 mod, A3A deaminase)
COC(=O)[C@]12C[C@H](CC(=O)NCc3ccc(C)o3)C(=O)N(Cc3ccccc3)C1=C[C@H](C(C)(C)C)O[C@@H]2C	ADAM17 inh 10.2 (no result: A3G deaminase, CendR NRP1 mod, A3A deaminase) | ADAM10 ctr inactive | ADAM17 confirm inactive
Cc1ccc(S(=O)(=O)N2CCCC2C(=O)N2CCc3ccccc3C2)cc1 (centres undefined)	none (no result: A3G deaminase, CendR NRP1 mod, A3A deaminase)
Cc1ccc(S(=O)(=O)N2C[C@H]3C(=O)C[C@@H](c4ccccc4F)N(S(=O)(=O)c4ccc(C)cc4)[C@H]3C[C@H]2c2ccccc2)cc1	ADAM17 inh 10 (no result: A3G deaminase, A3A deaminase) | ADAM10 ctr inactive | ADAM17 confirm inactive
COc1ccc(CN2CCN(c3cccc(C)c3C)CC2)cc1OC	none
Cc1ccc(NC(=O)c2ccc(CS(=O)(=O)Cc3ccccc3C)o2)cc1C	none (no result: A3G deaminase, CendR NRP1 mod, A3A deaminase)
CCOC(=O)c1c(O)cc(OC)cc1CCc1ccccc1	ADAM17 inh 9.9 | ADAM10 ctr inactive | ADAM17 confirm inactive
CCN1CCN(CC(=O)Nc2ccc(C)cc2C)C(=O)C1=O	none
Cc1cnn(CCC(=O)NNC(=S)Nc2cccc(Cl)c2)c1	none
COC(=O)c1ccc(CN2C(=O)C(C)N(C(=O)c3c(F)cccc3F)c3ccccc32)cc1 (centres undefined)	ADAM17 inh 11.3 | ADAM10 ctr inactive | ADAM17 confirm 15.2
Cc1ccc(-c2n[nH]c(=S)n2C)cc1	none (no result: A3G deaminase, A3A deaminase)
COc1ccc(NC(=O)N(CCc2c(C)[nH]c3ccccc23)Cc2cccs2)cc1OC	none (no result: A3G deaminase, CendR NRP1 mod, A3A deaminase)
COc1ccc(-c2cn(CCC(=O)O)c(-c3ccc(Cl)nc3)n2)cc1	none
COc1ccc(NC(=S)N(Cc2cccc(Br)c2)CC2CCC(C(=O)O)CC2)cc1 (centres undefined)	none
COc1cc(COC(=O)Oc2ccc(CNC(C)=O)cc2OC)c([N+](=O)[O-])cc1OC	ADAM17 inh 10.0 | ADAM10 ctr inactive | ADAM17 confirm inactive
CCc1ccc(C(=O)Nc2cc(S(=O)(=O)N3CCOCC3)ccc2N2CCOCC2)cc1	ADAM17 inh 9.1 | ADAM10 ctr inactive | ADAM17 confirm inactive
CCCOc1ccccc1C(=O)N(Cc1cccs1)C1CCS(=O)(=O)C1 (centres undefined)	ADAM17 inh 10.5 | ADAM10 ctr inactive | ADAM17 confirm inactive
O=C(Nc1ccccc1)C1=C[C@H](c2ccc(Br)cc2)C[C@H](OCc2ccc(CO)cc2)O1	ADAM17 inh 10.5 | ADAM10 ctr 29.4 | ADAM17 confirm 24.0
N#Cc1ccc(Cn2nnc(-c3ccc(N4CCOCC4)cc3)n2)cc1	none (no result: A3G deaminase, CendR NRP1 mod, A3A deaminase)
CCCCN1CC(COCc2ccccc2)Oc2cccc(Oc3ccc(SC)c(C)c3)c2S1(=O)=O (centres undefined)	none (no result: A3G deaminase, CendR NRP1 mod, A3A deaminase)
O=C(N/N=C/c1ccc(N2CCOCC2)c([N+](=O)[O-])c1)c1ccc(F)cc1	none
CCNC(=O)c1cc2c(c(-c3cccc(-c4cccc(C(=O)N(C)C)c4)c3)n1)[C@H](CCO)N(S(=O)C(C)(C)C)C2 (some centres undefined)	none (no result: A3G deaminase, A3A deaminase)
O=[N+]([O-])CC(c1ccccc1)P(=O)(c1ccccc1)c1ccccc1 (centres undefined)	ADAM17 inh 15.9 | ADAM10 ctr inactive | ADAM17 confirm 32.0
O=C(CSc1nnc(Cc2cccs2)n1-c1ccccc1)Nc1ccccc1-c1ccccc1	none (no result: A3G deaminase, CendR NRP1 mod, A3A deaminase)
CCCCCOc1ccc(/C=c2\sc3nc(=O)c(-c4ccccc4)nn3c2=O)cc1OC	none
CC(C)C[C@H](NC1(C(=O)NC2CCCCC2)CCN(C)CC1)C(=O)NCC(c1ccccc1)c1ccccc1	none (no result: A3G deaminase, CendR NRP1 mod, A3A deaminase)
Cc1ccccc1S(=O)(=O)Cc1ccc(C(=O)N2CC(C)CC(C)C2)o1 (centres undefined)	none
CC(C)COc1cccc(C(=O)Nc2cc(S(=O)(=O)N3CCOCC3)ccc2N2CCCC2)c1	ADAM17 inh 11 (no result: A3G deaminase, A3A deaminase) | ADAM10 ctr 21 | ADAM17 confirm 11
COc1cc(/C=C2\SC(=S)N(NC(=O)c3ccccc3OC)C2=O)ccc1O	ADAM17 inh 11 | ADAM10 ctr 23 | ADAM17 confirm 11
COc1ccc(NS(=O)(=O)c2ccc3nc(COc4ccc(Cl)c(C)c4)[nH]c3c2)cc1	ADAM17 inh 12.8 | ADAM10 ctr 26.7 | ADAM17 confirm 18.6
CCC[C@H]1[C@@H](NC(=O)c2ccc(Cl)cc2)CC[C@@]23CCCN2C(=O)CCC[C@@H]13	none (no result: A3G deaminase, CendR NRP1 mod, A3A deaminase)
COc1ccc(CC(=O)N2CCC(Nc3nc4ccccc4n3Cc3ccc(F)cc3)CC2)cc1	ADAM17 inh 11.0 | ADAM10 ctr 21.0 | ADAM17 confirm 11.6
COc1ccc(Cn2cc(F)c(=O)n(CCC(C)C)c2=O)cc1[N+](=O)[O-]	ADAM17 inh 9.8 | ADAM10 ctr inactive | ADAM17 confirm inactive
OCc1cccc[n+]1CCc1ccccc1	ADAM17 inh 10.8 | ADAM10 ctr inactive | ADAM17 confirm inactive
Cc1ccc(/C=N/NC(=O)NC2CCCCC2)o1	none
CN(c1ccc(NC(=O)CCc2c[nH]c3ccccc23)cc1)c1ccccn1	none (no result: A3G deaminase, CendR NRP1 mod, A3A deaminase)
O=C(Nc1cccc(Cl)c1)c1cccc(Oc2ccc([N+](=O)[O-])cc2Cl)c1	ADAM17 inh 9.7 | ADAM10 ctr 23 | ADAM17 confirm 15
Cc1cc(C)c(S(=O)(=O)Nc2ccc3c(c2)CCC3)c(C)c1	ADAM17 inh 13 | ADAM10 ctr 26 | ADAM17 confirm 12
Cc1ccc(-c2nnc(SCC(=O)c3ccc(O)c(O)c3)n2-c2ccc(Cl)cc2)cc1	none (no result: A3G deaminase, CendR NRP1 mod, A3A deaminase)
COC(=O)[C@]12C[C@H](CC(=O)NCCCCc3ccccc3)C(=O)N(Cc3ccco3)C1=C[C@H](C1CCCC1)O[C@@H]2C	none (no result: A3G deaminase, CendR NRP1 mod, A3A deaminase)
COc1ccc(-n2c(SCC(=O)Nc3ccc(Oc4ccccc4)cc3)nnc2-c2ccco2)cc1	none (no result: A3G deaminase, CendR NRP1 mod, A3A deaminase)
c1ccc(-c2cccc(CNc3nc(-c4ccccn4)nnc3-c3ccccc3)c2)cc1	ADAM17 inh 9.0 (no result: A3G deaminase, CendR NRP1 mod, A3A deaminase) | ADAM10 ctr inactive | ADAM17 confirm inactive
Cc1cc(C)nc(NC(=S)N2CCN(c3ccc(Cl)c(Cl)c3)CC2)c1	none (no result: A3G deaminase, CendR NRP1 mod, A3A deaminase)
C/C=C/c1ccccc1OCCCN1CCC(C(O)(c2ccccc2)c2ccccc2)CC1	ADAM17 inh 13 (no result: A3G deaminase, CendR NRP1 mod, A3A deaminase) | ADAM10 ctr inactive | ADAM17 confirm 9.2

From PubChem
